From PubChem BioAssay AID743193 (National Center for Advancing Translational Sciences (NCATS), 2013)
Inconclusive results are not listed. Active and inactive are the calls of the source. The call rests on the fitted dose curve; in most records, active means well fitted curve in the direction sought with a large enough effect; inconclusive means small, poorly fitted or top-dose-only effect, or another doubt; inactive means no such curve, though single readings can be large or run the other way.

molecular target: Glyceraldehyde-3-phosphate dehydrogenase (Oryctolagus cuniculus) (UniProt P46406); assay: Extended Characterization of HPGD Inhibitors: Counterscreen Against rGAPDH; settings: rabbit GAPDH/diaphorase coupled resazurin fluorescence; series mostly up to 57.1 µM
Sequence (P46406 whole entry, looked up): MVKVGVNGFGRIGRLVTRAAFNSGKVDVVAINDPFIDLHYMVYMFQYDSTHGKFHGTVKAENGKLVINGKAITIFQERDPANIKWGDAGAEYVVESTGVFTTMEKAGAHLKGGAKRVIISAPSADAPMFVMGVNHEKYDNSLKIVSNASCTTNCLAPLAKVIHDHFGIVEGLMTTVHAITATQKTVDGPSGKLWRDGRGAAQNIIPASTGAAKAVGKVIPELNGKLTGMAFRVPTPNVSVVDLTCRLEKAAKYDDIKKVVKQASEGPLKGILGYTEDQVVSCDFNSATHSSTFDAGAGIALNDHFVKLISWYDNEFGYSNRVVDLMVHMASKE
Experimental: The central role of HPGD is to inactivate prostaglandins such as prostaglandin E2 (PGE2) or prostaglandin D2 (PGD2). These prostaglandins are involved in a number of processes, including inflammation, differentiation, and cellular signaling, which makes HPGD an important target for pharmacological intervention. The counterscreen for non-specific dehydrogenase activity was conducted using a rabbit glyceraldehyde-3-phosphate dehydrogenase (rGAPDH; Sigma Aldrich, St. Louis, MO) coupled assay system. In this assay, the rGAPDH-catalyzed conversion of NAD+ to NADH is coupled downstream to an additional enzyme, diaphorase (Sigma Aldrich, St. Louis, MO), which reduces the non-fluorescent molecule, resazurin, to a red fluorescent product, resorufin, in an NADH-dependent fashion. Thus, rGAPDH activity leads to an increase in fluorescence at 598 nm, and inhibitors of the reaction lead to a decrease in resorufin production and a subsequent decrease in fluorescence. The change in fluorescence between 0 and 30 minutes was measured, and data were normalized to control columns representing maximum signal (all components) and background (no rGAPDH). The buffer consisted of 100mM triethanolamine, pH 7.6, 5mM MgCl2 and 0.01% Tween-20, and the assay was run in black, solid-bottom, non-tissue culture-treated Greiner plates. NIH Chemical Genomics Center [NCGC] NIH Molecular Libraries Probe Centers Network [MLPCN] MLPCN Grant: MH084681 Assay Submitter (PI): Structural Genomics Consortium
3 uL of substrate buffer (final conc: 2 mM G3P, 1 mM NAD+, 0.1 mM resazurin, 0.1 mg/mL diaphorase) are added to the 1536-well plate before 23 nL of compound library is pinned into the well. Then, 1 uL of rGAPDH or 0x control (final conc: 2 nM and buffer only, resp.) are added and plate is immediate read for fluorescence on the ViewLux; ex 525, em 598, 1 second exposure, Bodipy Mirror), incubated for 30 at RT before a final read on the ViewLux with the same settings.

Compound	outcome
Cc1cc(-c2nnc3n2CCCCC3)c(C)n1-c1ccc(Cl)c(Cl)c1	inactive
O=C(c1ccc2c(c1)ncn2-c1cccc(Cl)c1)N1CCCCC1	inactive
COc1ccc(-n2cnc3cc(C(=O)N4CCCCC4)ccc32)cc1	inactive
O=C(c1ccc2c(c1)ncn2-c1cccc(C(F)(F)F)c1)N1CCCCC1	inactive
Cc1ccc(-n2c(C)cc(-c3nnc4n3CCCCC4)c2C)cc1	inactive
Cc1cccc(-n2cnc3cc(C(=O)N4CCCC(C)(C)C4)ccc32)c1	inactive
Cc1cc(-c2nnc3n2CCCCC3)c(C)n1-c1cccc(C(F)(F)F)c1	inactive
Cc1cc(-c2nnc3n2CCCCC3)c(C)n1-c1cccc(Cl)c1	inactive
Cc1cccc(-n2cnc3cc(C(=O)N4CCCC(C(F)(F)F)C4)ccc32)c1 (centres undefined)	inactive
